Screens as filed in PubChem BioAssay.
HPGD inh – blocks human HPGD enzyme activity; Potency, µM, without a hit: top-dose activity change, negative = inhibition, hits mostly inhibitors; purified HPGD, NADH fluorescence kinetic, PGE2 substrate; P15428; AID 894; actives 4.3% (n = 150,000); active = well fitted inhibition curve with a large enough effect, not every such curve was filed as active; inconclusive = small, poorly fitted or top-dose-only effect, or another doubt; inactive = no such curve, though single readings can be large or run the other way; note: potency is the fitted concentration of half-maximal effect
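20 nM HPGD preincubated 15 min at room temperature with compound in 50 mM Tris-HCl pH 8, 0.01% Tween 20. Started with 1 mM NAD+ and 30 uM prostaglandin E2; NADH fluorescence (360/450 nm) read 5 times over 30-s intervals, last minus first.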
ALOX12 inhib – blocks human 12-lipoxygenase activity; P18054; actives 0.12% (n = 150,000); purified 12-hLO, xylenol orange hydroperoxide absorbance; Potency, µM (series often up to 57.1 µM), inactives show top-dose activity change, negative = inhibition, actives largely listed as inhibitors; note: potency is the fitted concentration of half-maximal effect; nearly all actives have a fitted effect of over 55% in size
Target sequence (P18054 whole entry, looked up): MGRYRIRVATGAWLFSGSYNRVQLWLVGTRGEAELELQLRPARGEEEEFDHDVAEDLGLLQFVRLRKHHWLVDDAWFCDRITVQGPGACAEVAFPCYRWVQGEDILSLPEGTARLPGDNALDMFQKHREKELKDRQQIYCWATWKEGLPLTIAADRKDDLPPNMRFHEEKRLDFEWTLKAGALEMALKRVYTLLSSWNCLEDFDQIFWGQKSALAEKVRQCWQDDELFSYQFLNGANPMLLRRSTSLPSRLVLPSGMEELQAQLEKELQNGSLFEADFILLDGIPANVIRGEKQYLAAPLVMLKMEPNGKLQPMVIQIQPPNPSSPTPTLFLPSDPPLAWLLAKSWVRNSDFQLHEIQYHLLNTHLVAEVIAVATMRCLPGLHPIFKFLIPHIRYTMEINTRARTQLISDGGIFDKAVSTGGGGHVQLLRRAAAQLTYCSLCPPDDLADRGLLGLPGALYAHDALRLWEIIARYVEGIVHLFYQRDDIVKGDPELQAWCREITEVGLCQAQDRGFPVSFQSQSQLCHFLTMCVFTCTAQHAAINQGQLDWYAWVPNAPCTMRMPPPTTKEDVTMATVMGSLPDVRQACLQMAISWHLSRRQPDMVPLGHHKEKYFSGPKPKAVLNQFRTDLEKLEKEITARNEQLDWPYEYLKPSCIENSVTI
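Hydroperoxide output read as Fe(III)-xylenol orange absorbance, 573-to-405 nm ratio, after 30 min reaction with 40 uM arachidonic acid. Enzyme: 150 nM purified human 12hLO, 15 min compound preincubation; 25 mM Hepes pH 7.0, room temperature.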
NPSR antag – antagonists of human neuropeptide S receptor cAMP signaling. Q6W5P4. CHO-NPSR cells, cAMP TR-FRET, antagonist mode. Potency, µM (highest dose often 38.3 µM), without a hit: top-dose activity change, negative = inhibition, hits mostly inhibitors. actives 1% (n = 220,000). AID 1461; note: potency is the fitted concentration of half-maximal effect; nearly all actives have a fitted effect of over 50% in size
IMPase cell inh – membrane-permeable compound that blocks inositol monophosphatase. inhibition (IP1 accumulation), % at 46.1 µM. AID 901. CHO-M1 cells, IP1 accumulation, HTRF TR-FRET ratio. 120,000 tested, under 10 active. P97697; active = well fitted curve in the direction sought with a large enough effect in the signal ratio, not every such curve was filed as active; inconclusive = small, poorly fitted or top-dose-only effect, or a change in a side signal; inactive = no such curve, though single readings can be large or run the other way; the % refers to the signal ratio;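 note: cells stimulated with carbachol in lithium chloride buffer; plate controls were DMSO basal wells for no effect and reference inhibitor wells for full effect; higher means more IMPase inhibition seen as more IP1 and lower FRET ratio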
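Carbachol-driven Gq signalling in CHO-M1 cells (2000/well) generates IP1. Compounds that block IMPase raise IP1 and so reduce the FRET signal from Eu-anti-IP1 and d2-IP1 after a 10 min room-temperature lysis.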
IMPase Li inh – IMPase inhibition in cells with lithium potentiation; CHO-M1 cells, IP1 TR-FRET (IP-One), carbachol + lithium; AID 1457; Potency, µM (titrated, usually from 59.4 µM), for the others: top-dose activity, negative = IMPase inhibition, usual class: inhibitors; actives 0.35% (n = 210,000);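 note: IP1 builds up when IMPase is blocked and the TR-FRET signal falls; potency is the fitted concentration of half-maximal effect; plate controls were basal vehicle for no effect and high inhibitor control for full effect; nearly all actives have a fitted effect of over 50% in size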
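CHO-M1, 2000 cells/well, 16–30 h culture; cpd + low Li+, 30 min 37C; lysis with d2-IP1/Eu-anti-IP1 Ab, 10 min RT; TR-FRET 665/620 ratio and 620 channel; AC50 via Hill.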
ALDH1A1 inh – ALDH1A1 (human) enzyme inhibition; actives 7.3% (n = 220,000); AID 1030; Potency, µM (titrated, usually from 75.3 µM), without a hit: at the highest dose activity, negative = inhibition, most hits filed as inhibitors; Purified ALDH1A1, NADH fluorescence, propionaldehyde substrate; active = well fitted inhibition curve with a large enough effect, not every such curve was filed as active; inconclusive = small, poorly fitted or top-dose-only effect, or another doubt; inactive = no such curve, though single readings can be large or run the other way;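 note: potency is the fitted concentration of half-maximal effect; plate controls were no enzyme wells and a reference inhibitor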
* = called active by the depositor; ? = inconclusive; . = no result given; [ ] = another dose, or the depositor's remark. Hits are enriched below; roughly 8.9% of the tested compounds scored in any of these assays. Unless noted, calls come from the whole dose curve; as a rule, active = well fitted curve in the direction sought with a large enough effect; inconclusive = small, poorly fitted or top-dose-only effect, or another doubt; inactive = no such curve, though single readings can be large; an effect the other way counts as inactive or inconclusive. Unless noted, % is set by controls: 0 for no effect and ±100 for the full control effect.

SMILES | HPGD inh | ALOX12 inhib | NPSR antag | IMPase cell inh | IMPase Li inh | ALDH1A1 inh
COC(=O)CC1=NN(c2ccc(OC)cc2)C(=O)/C1=C\c1ccc(Cl)cc1 | 25µM* | -11% | -33% | . | -1% | -11%
CCOc1ccc(-n2ccnc2SCC(=O)Nc2cc(C)on2)cc1 | . | . | -4% | . | -2% | 4%
Nc1c([N+](=O)[O-])c(=O)sc2ccccc12 | . | . | 8% | . | -4% | -5%
COc1cc2c3nnc(-c4ccccc4)c-3cn(Cc3ccccc3F)c2cc1OC | . | . | 10µM* | . | -3% | ?
CCn1c(C)cc(/C=C2\NC(=O)N(CC(=O)Nc3ccc(F)cc3)C2=O)c1C | . | . | 5% | . | -8% | 6%
Cc1ccc(NC(=O)CSCC(=O)N2c3ccccc3CCc3ccccc32)cc1 | -12% | -1% | ? | -1 | 23%[38.3 µM] | 3.2µM*
CC(=O)C1=C(O)C(=O)N(Cc2cccnc2)C1c1ccc(O)cc1 (centres undefined) | . | . | 8% | . | -5% | ?
COc1cc(C(=O)NC(=S)Nc2ccc([N+](=O)[O-])cc2)cc(OC)c1OC | -14% | 10% | 28% | . | 4% | ?
CCN1C(=O)c2cccc3c(S(=O)(=O)Nc4ncccc4C)ccc1c23 | -25% | -6% | -13%[46.1 µM] | -6 | -3%[38.3 µM] | 10µM*
O=C1c2ccccc2C(=O)N1CCSc1n[nH]c(=S)s1 | ? | -6% | -4%[46.1 µM] | 1 | 20%[38.3 µM] | 2.2µM*
C=CCN(CC=C)S(=O)(=O)c1ccc(NC(=S)NC(=O)c2ccc(-c3ccccc3)cc2)cc1 | ? | ? | -13%[46.1 µM] | 12 | -146%[38.3 µM] | 3.2µM*
O=C(N/N=C/c1cccs1)c1ccccn1 | -16% | -2% | -5%[46.1 µM] | -5 | -2%[38.3 µM] | -3%
COC(=O)c1c(C(=O)OC)c(C)n(Cc2cccnc2)c1C | 4% | 3% | 0%[46.1 µM] | 10 | 26%[38.3 µM] | -1%
COc1ccc(CC(=O)N2CCCC(C)C2)cc1 (centres undefined) | 28µM* | -5% | -14%[46.1 µM] | 0 | 3%[38.3 µM] | -9%
Cc1cc(C)nc(NS(=O)(=O)c2ccc(NC(=O)Nc3ccccc3F)cc2)n1 | . | . | 4% | . | . | 7%
CSc1ccccc1NC(=O)CN(C)C(C)C(=O)Nc1ccc(C#N)cc1 (centres undefined) | . | . | -21% | . | -2% | -8%
NC(=S)N/N=C\c1ccc(-c2cccc(Cl)c2Cl)o1 | ? | ? | ? | -2 | 6%[38.3 µM] | 32µM*
C=CCn1c(SCC(=O)C(C)(C)C)nnc1-c1cccs1 | 14µM* | 0% | -4%[46.1 µM] | 8 | -6%[38.3 µM] | 13µM*
CC(C)(C)c1cc(C(c2cccnc2)N2CCN(CCO)CC2)cc(C(C)(C)C)c1O (centres undefined) | 14µM* | -2% | ? | 15 | 8%[38.3 µM] | ?
O=C(COC(=O)c1ccc([N+](=O)[O-])o1)Nc1cccc(S(=O)(=O)N2CCCCC2)c1 | . | . | 3% | . | 15% | 11µM*
CCN1C(=O)CSc2ccc(C(=O)NCc3ccccc3OC)cc21 | -15% | -2% | -15%[46.1 µM] | 10 | 14%[38.3 µM] | 10µM*
CCOC(=O)C1=C(C)c2ccccc2N(C(=O)OC)C1(C)C(=O)OCC (centres undefined) | ? | ? | . | . | 19% | 32µM*
O=C1C=C(N2CCCCC2)C2(CCCCC2)O1 | . | . | 3% | . | 12% | 10µM*
CCCCCCNC(=O)c1ccc(Br)o1 | ? | 3%[0.00818 µM] | 11% | . | -7% | -8%[120 µM]
O=c1c2ccccc2nnn1CSc1nnnn1-c1ccc(O)cc1 | . | . | 4% | . | 11% | ?
SMILES | HPGD inh | ALOX12 inhib | NPSR antag | IMPase cell inh | IMPase Li inh | ALDH1A1 inh
CCOc1ccc(C(C)=O)cc1N1C(=O)C2C3C=CC(O3)C2C1=O (centres undefined) | 28µM* | 0% | 3%[46.1 µM] | 1 | 7%[38.3 µM] | 22µM*
O=C(COc1cccc(Br)c1)N/N=C1\CCSC1 | . | . | -3% | . | 14% | 4.5µM*
O=C(CSc1nnc(-c2ccncc2)n1-c1ccc(F)cc1)NC(=O)NCc1ccco1 | -17% | -1% | -7% | 0 | 17% | 25µM*
COc1ccc(/C=N\N=C2/SC(CC(=O)O)C(=O)N2c2ccc(O)cc2)cc1 (centres undefined) | . | -4% | -15%[46.1 µM] | 0 | . | 3%
COc1ccc(NC(=O)CN2CCN(CC(=O)Nc3ccccc3Cl)CC2)cc1 | -1% | -7% | 0%[46.1 µM] | -8 | 2%[38.3 µM] | 8.9µM*
NS(=O)(=O)c1ccc(CCNCC(=O)N2CCC(Cc3ccccc3)CC2)cc1 | . | . | -37% | . | . | 10µM*
CCCn1c(SCC(=O)c2ccc3c(c2)OCCO3)nnc1-c1ccco1 | -3% | -3% | -7%[46.1 µM] | 7 | -6%[38.3 µM] | -6%
COc1cc2c(cc1OC)CN(Cc1ccc(C)s1)CC2 | -10% | -5% | -7%[46.1 µM] | 2 | -19%[38.3 µM] | 28µM*
CC(C)NC(=O)CN1CCC(O)(c2ccccc2)CC1 | -16% | 1% | 3%[46.1 µM] | -1 | 0%[38.3 µM] | 4%
O=[N+]([O-])c1cc(Br)c(O)c(C=Nc2ccc(N3CCOCC3)cc2)c1 | . | . | -22% | . | -13% | 2%
CCS(=O)(=O)n1nc(-c2ccc(Cl)cc2)nc1SC | 13µM* | -15% | ? | 2 | 28%[38.3 µM] | ?
COc1ccc(/C=N/NC(=O)c2nn(-c3ccc(C)c(C)c3)c(=O)c3ccccc23)cc1 | ? | 0% | -17%[46.1 µM] | -7[1.84 µM] | 23%[38.3 µM] | -10%
CCN(CC(=O)NCc1cccs1)c1ccc(S(=O)(=O)N2CCOCC2)cn1 | -11% | -3% | -17%[46.1 µM] | -4 | -9%[38.3 µM] | ?
